# Reference: ChEMBL document CHEMBL4513154, “CO-ADD screening of Jain University (India) compounds”
# Potency and affinity values are given separately.
# Tested on: Escherichia coli
# Details: Concentration 32 ug.mL-1; ASSAY_TEST Inhibition of Bacterial Growth; detection method Absorption (OD600); MEDIA CAMHB; plate type 384well; NBS; CORNING #3640; time 18 hr
row,SMILES,Inhibition
1,N#Cc1ccccc1-c1ccc(Cn2c(-c3cscn3)nc3ccccc32)cc1,-0.92%
2,Cn1c(-c2cscn2)nc2cc(Cl)ccc21,-10.62%
3,Clc1ccc2nc(-c3cscn3)n(Cc3ccccc3)c2c1,-8.13%
4,N#Cc1ccccc1-c1ccc(Cn2c(-c3cscn3)nc3ccc(Cl)cc32)cc1,-6.57%
5,CC(C)c1ccc(Cn2c(-c3cscn3)nc3c(Cl)cccc32)cc1,-0.45%
6,CCc1ccc(Nc2nc(N)c(-c3nc4ccccc4c(=O)n3-c3ccccc3)s2)cc1,-0.69%
7,O=[N+]([O-])c1ccc(Cn2c(-c3cscn3)nc3ccccc32)cc1,-6.04%
8,CCc1ccc(Nc2nc(N)c(-c3nc4ccccc4c(=O)n3-c3ccc(CC)cc3)s2)cc1,-1.71%
9,N#Cc1ccccc1-c1ccc(Cn2c(-c3cscn3)nc3c(Cl)cccc32)cc1,1.52%
10,Nc1nc(Nc2ccc(Cl)cc2)sc1-c1nc2ccccc2c(=O)n1-c1ccccc1,-2.8%
11,Nc1nc(Nc2ccccc2)sc1-c1nc2ccccc2c(=O)n1-c1ccc(Cl)cc1,-14.74%
12,Clc1ccc2c(c1)nc(-c1cscn1)n2Cc1ccccc1,-7.11%
13,CCc1ccc(Nc2nc(N)c(-c3nc4ccccc4c(=O)n3-c3ccc(Cl)cc3)s2)cc1,0.09%
14,Fc1cc(Cn2c(-c3cscn3)nc3c(Cl)cccc32)cc(C(F)(F)F)c1,3.26%
15,N#Cc1ccccc1-c1ccc(Cn2c(-c3cscn3)nc3cc(Cl)ccc32)cc1,-8.05%
16,Cn1c(-c2cscn2)nc2c(Cl)cccc21,-9.25%
17,CCc1ccc(-n2c(-c3sc(Nc4ccccc4)nc3N)nc3ccccc3c2=O)cc1,-7.31%
18,Nc1nc(Nc2ccccc2)sc1-c1nc2ccccc2c(=O)n1-c1ccccc1,1.98%
19,N#Cc1ccc(Cn2c(-c3cscn3)nc3c(Cl)cccc32)cc1,-8.14%
20,N=C(Nc1ccccc1)c1cscn1,3.08%
21,Clc1cccc2[nH]c(-c3cscn3)nc12,-6.5%
22,Clc1cccc2c1nc(-c1cscn1)n2Cc1ccccc1,-9.3%
23,N=C(Nc1ccccc1Cl)c1cscn1,18.4%
